biological target: Streptavidin (Streptomyces avidinii) (UniProt P22629); assay: streptavidin binders on small-molecule microarray, primary screen, artefact control for SMM compound annotation, biophysical, 635/667 nm fluorescence (AID 1147); settings: streptavidin binding, higher = more signal;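 also: signal reflects streptavidin binding to arrayed compounds as a control protein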
Sequence (P22629 whole entry, looked up): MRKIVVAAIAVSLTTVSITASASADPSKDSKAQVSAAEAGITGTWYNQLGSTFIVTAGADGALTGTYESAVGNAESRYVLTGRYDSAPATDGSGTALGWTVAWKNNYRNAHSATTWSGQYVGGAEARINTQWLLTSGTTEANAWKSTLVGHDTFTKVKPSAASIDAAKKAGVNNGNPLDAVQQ

First: COCCOC(=O)N1C(=O)[C@@]2(c3cc(C#CCC(C(=O)OC)C(=O)OC)ccc31)[C@H](C(N)=O)[C@H]1C(=O)O[C@H](c3ccccc3)[C@H](c3ccccc3)N1[C@@H]2c1ccc(O)cc1
Second: COCCOC(=O)N1C(=O)[C@@]2(c3ccccc31)[C@H](c1ccc(O)cc1)N1[C@H](c3ccccc3)[C@H](c3ccccc3)OC(=O)[C@H]1[C@@H]2C(=O)N1CCCCCCC1
The composite z-score of the first is lower: -0.0413 for the first, 3.03 for the second.

Compared with COc1cc(OC)c(C(O)C2C=CC3C(=O)N(c4ccccc4)C(=O)C3N2Nc2ccc(C(C)C)cc2)cc1Br (stereo unspecified), COc1cc(C(O)C2C=CC3C(=O)N(c4ccccc4)C(=O)C3N2Nc2ccccc2F)cc(OC)c1OC (stereo unspecified) is lower in composite z-score: 1.71 for the first, 0.135 for the second.

Compared with C#CCN1[C@@H](Cc2ccccc2)C(=O)O[C@H](Cc2ccccc2)[C@@H]1/C=C/C1CC1, CN1C(=O)[C@@H]2[C@@H](CC(COc3ccccc3)=C3[C@@H](CCc4ccccc4)OB(O)C[C@@H]32)C1=O is higher in composite z-score: -0.497 for the first, -0.156 for the second.

First: CN(C)CCCNC(=O)[C@@H]1c2ccccc2C(=O)N(Cc2ccccc2C(F)(F)F)[C@H]1c1ccc(CO)cc1
Second: O=C1c2ccccc2[C@@]2(Cc3ccccc3N(Cc3ccccc3)C2=O)[C@H](c2ccc(CO)cc2)N1Cc1ccccc1Cl
The composite z-score of the first is lower: -0.734 for the first, -0.463 for the second.

Going from COc1ccc([Si](C)(C)[C@H]2[C@H](CCO)O[C@@]3(C(=O)N(Cc4ccc(NC(=O)[C@H](C)O)cc4)c4ccccc43)[C@@H]2C)cc1 to COc1ccc([Si](C)(C)[C@@H]2[C@@H](CC(=O)N3Cc4ccccc4C[C@H]3CO)O[C@]3(C(=O)N(Cc4cccc(N5CCOC5=O)c4)c4ccccc43)[C@H]2C)cc1, the composite z-score falls from 0.674 to -0.281.

Going from CCOC(=O)C[C@H]1[C@H](OC(=O)c2ccccc2-c2ccccc2)[C@@H](NC(=O)c2ccc3ccccc3c2)c2cc(OCCCO)ccc2N1C(=O)Cc1ccc(OC)cc1 to O=C1N(CCS(=O)(=O)c2ccccc2)c2ccccc2C[C@]12N=C(c1ccc(OCCCO)cc1)O[C@@H]2c1ccccc1, the composite z-score rises from -0.0096 to 0.404.

Compared with COCCCN1C(=O)[C@@]2(c3ccc([N+](=O)[O-])cc3)CC(=O)N(CC34CC5CC(CC(C5)C3)C4)[C@@H]2c2ccc(CO)cc21, O=C1C[C@@](C(=O)O)(c2ccc([N+](=O)[O-])cc2)[C@@H](c2ccc(CO)cc2)N1C1CCCCC1 is higher in composite z-score: 0.135 for the first, 0.856 for the second.

Compared with C=C1C(=O)C=C2CN(C(=O)c3ccccc3)[C@@](Cc3ccc(OC)cc3)(C(=O)OC)[C@@H]12, COC(=O)[C@@]1(Cc2ccc(OC)cc2)[C@H]2c3cc(C(=O)N(C)C)[nH]c3C[C@H]2CN1C(=O)c1ccccc1 is lower in composite z-score: 1.72 for the first, 0.226 for the second.

Compared with C=CCNC(=O)[C@H]1[C@@H]2C(=O)O[C@@H](c3ccccc3)[C@@H](c3ccccc3)N2[C@@H](c2ccc(OCCO)cc2)[C@]12C(=O)Nc1ccccc12, CN(C)C(=O)[C@]1(Cc2ccccc2)N=C(c2ccc(OCCCO)cc2)O[C@@H]1c1ccccc1CN=[N+]=[N-] is higher in composite z-score: 0.917 for the first, 1.34 for the second.

First: C[N+](C)(C)CCCCNC(=O)[C@H]1C[C@H]2C(=O)N[C@@H](Cc3ccccc3)C(=O)N2[C@H]1c1cccc(OCCO)c1
Second: COCCCNC(=O)[C@@]1(CCS(=O)(=O)c2ccccc2)COC(c2ccc(OCCCO)cc2)=N1
The composite z-score of the first is lower: 0.313 for the first, 2.53 for the second.

First: CC(C)[Si](C#CCCc1ccccc1)(O[C@H](c1ccccc1)c1cn(Cc2ccccc2)nn1)C(C)C
Second: CO[C@H]1O[C@H](CO)[C@@H](OC(=O)Nc2ccccc2)[C@H](OC(=O)Nc2ccccc2)[C@H]1OC(=O)Nc1ccccc1
The composite z-score of the first is higher: 1.61 for the first, 0.0545 for the second.

First: CCCCN1CC=CC23O[C@@H]4/C=C\CCCOC(=O)C4[C@H]2C(=O)N(C(CO)C(C)C)[C@@H]3C1=O (stereo partly specified)
Second: CC(C)(C)N1CC=CC23O[C@@H]4/C=C\CCCOC(=O)C4[C@H]2C(=O)N(CCCCCO)[C@@H]3C1=O (stereo partly specified)
The composite z-score of the first is higher: -0.275 for the first, -0.573 for the second.

Going from O=C1NC(=O)C2C1C=CC(C(O)c1ccc([N+](=O)[O-])cc1)N2Nc1ccccn1 (stereo unspecified) to O=C1NC(=O)C2C1C=CC(C(O)c1ccc(B(O)O)cc1)N2Nc1ccc(Cl)cc1Cl (stereo unspecified), the composite z-score rises from -0.115 to 1.09.

Compared with O=C1[C@H]2C=C(I)[C@H](C[C@@H]2OCCCCCCO)[C@@]12CO2, CC1CC/C=C\[C@H]2OC34C=CCN(c5ccc(Cl)cc5)C(=O)[C@H]3N(CCCCCCO)C(=O)[C@]4(C)C2C(=O)O1 (stereo partly specified) is lower in composite z-score: -0.324 for the first, -0.963 for the second.

First: Cc1ccc(C(C)CC(O)C2C=CC3C(=O)N(C)C(=O)C3N2Nc2ccccc2)o1 (stereo unspecified)
Second: CCCCC(O)C1C=CC2C(=O)N(c3ccccc3)C(=O)C2N1Nc1ccccc1 (stereo unspecified)
The composite z-score of the first is lower: 0.0989 for the first, 0.682 for the second.

Compared with CCCCCCc1nc(-c2ccc(-c3ccc(Cl)c(Cl)c3)o2)cc2c1[Si](C(C)C)(C(C)C)OC2, C=C(CCCC)/C(=C/C[C@H](OC(=O)c1ccncc1)c1cccc(OCCO)c1)c1cnc2ccccc2c1 is higher in composite z-score: -1.24 for the first, 0.905 for the second.

First: C[C@@H]1ON(c2ccccc2)[C@H](c2ccccc2)[C@H]1C(=O)O
Second: COc1ccc(C(O)C2C=CC3C(=O)NC(=O)C3N2Nc2ccc(Cl)cc2Cl)c2ccccc12 (stereo unspecified)
The composite z-score of the first is lower: 0.0265 for the first, 0.767 for the second.

Going from CCOC(=O)C1=CC[C@@H](c2ccc(OC)cc2)N(S(=O)(=O)c2ccc(C)cc2)[C@H]1CC to CC(C)OC(=O)CC(=O)CC(O)c1cccc([N+](=O)[O-])c1 (stereo unspecified), the composite z-score falls from 1.53 to 1.14.
